ATXN2 expr inh = inhibitors of ATXN2 expression; HEK-293 ATXN2-luciferase reporter, luminescence, 24 h; Potency, µM (doses to about 57 µM), inactives show at the top dose activity change, negative = inhibition, most hits filed as inhibitors; hit rate 0.72% among 360,000; further: potency means the concentration at half of the fitted maximal effect; on the % scale 0 is the no-effect control and ±100 the full control effect; nearly all actives have a fitted effect of over 55% in size
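ATXN2-luciferase reporter cells (luciferase flanked by upstream and downstream ATXN2 gene portions) were treated 24 h at 37 °C with compounds at up to 57 uM. SteadyGlo luminescence gave expression; GF-AFC fluorescence gave viability.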
ATXN viability = reduces viability in counter-screen for ATXN expression inhibitors. S2 cells (HEK-293 line with an ATXN2-luciferase reporter) viability, CellTiter-Fluor protease fluorescence, 24 h. AID 651635. hit rate 0.49% among 400,000. Potency, µM (top dose mostly 56.7 µM), hits mostly cytotoxic; further: potency means the concentration at half of the fitted maximal effect; nearly all actives have a fitted effect of over 40% in size
TGFb SMAD3 inh = inhibitors of TGF-b signaling; HepG2 CAGA-GFP TGF-b/SMAD3 reporter, GFP fluorescence, 18 h; TGF-beta stimulated, 500 pg/mL final; Potency, µM (titrated, usually from 46.1 µM), for the others: top-dose activity, negative = inhibition, actives largely listed as inhibitors; hit rate 1.2% among 410,000; AID 588855; further: potency means the concentration at half of the fitted maximal effect; on the % scale 0 is the no-effect control and ±100 the full control effect; nearly all actives have a fitted effect of over 65% in size
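Cell-based qHTS in HEPG2 carrying a CAGA-GFP Smad reporter; compounds added before 500 pg/mL final TGF-beta, 18 h incubation at 37 degrees C, GFP fluorescence quantified per cell by imaging cytometry.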
HepG2 tox-1 = kills HepG2 cells in TGF-b inhibitor counter-screen. HepG2 CAGA-GFP viability, ATP luminescence, 18 h. Potency, µM (top dose mostly 46.1 µM), inactives show at the top dose activity change, negative = cytotoxicity, hits mostly cytotoxic. hit rate 0.76% among 410,000. AID 588856; further: potency means the concentration at half of the fitted maximal effect
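HepG2 CAGA-GFP cells (1000/well, DMEM with 1% FBS) received compound, then TGF-beta at 500 pg/mL final, and were incubated 18 hours at 37 degrees C. Viability was read by CellTiter-Glo luminescence. Media-only wells were set as complete cell-killing and DMSO as no toxicity.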
D3 ag = activates the human D3 dopamine receptor | P35462 | D3R DiscoveRx beta-arrestin cells, luminescence, 90 min | max activation, % | hit rate 0.58% among 410,000 | AID 652048; in the data active means max activation above about 30%; further: 0% is about no effect
Target sequence (P35462 whole entry, looked up): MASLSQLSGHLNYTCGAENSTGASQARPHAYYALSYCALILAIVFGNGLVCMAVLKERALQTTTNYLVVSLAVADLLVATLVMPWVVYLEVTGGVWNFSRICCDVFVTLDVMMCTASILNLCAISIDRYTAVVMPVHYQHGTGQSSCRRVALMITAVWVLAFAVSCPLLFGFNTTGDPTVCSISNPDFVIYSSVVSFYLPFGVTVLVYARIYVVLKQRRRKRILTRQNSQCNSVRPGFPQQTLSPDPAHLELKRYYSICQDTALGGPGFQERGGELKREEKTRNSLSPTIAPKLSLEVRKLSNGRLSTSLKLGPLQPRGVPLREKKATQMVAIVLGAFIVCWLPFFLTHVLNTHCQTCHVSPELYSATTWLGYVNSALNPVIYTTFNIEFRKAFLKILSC
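Agonist mode: compounds and dopamine controls were applied to plated cells for 90 min at 37 degrees C after an overnight attachment at 1500 cells/well. Luminescent read-out followed 30 - 60 minutes at room temperature with DiscoveRx detection reagent.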
D3 antag = antagonists of human D3 dopamine receptor. P35462. D3R cells, DiscoveRx beta-arrestin luminescence, antagonist mode; stronger effect = lower value. max response, negative = inhibition, %. hit rate 2.5% among 360,000; in the data active means max response below about -50%; inconclusive means no clear call, values can overlap the other calls; further: on the % scale 0 is the no-effect control and ±100 the full control effect
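Cells plated overnight at 1500 cells/well, then exposed to library compounds with dopamine controls for 90 minutes at 37 degrees C. DiscoveRx reagent added for 30–60 minutes at room temperature; luminescence read, quantitative HTS format.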
TGFb confirm = TGF-b pathway inhibition, cherry-pick retest. shares compounds with TGFb SMAD3 inh. HepG2 CAGA-GFP TGF-b reporter, GFP fluorescence, 18 h; cells stimulated with TGF-beta, 500 pg/mL. Potency, µM (top dose mostly 46.1 µM), for inactives: at the highest dose activity, negative = inhibition, hits mostly inhibitors. hit rate 63% among 1,600. AID 720534; further: potency means the concentration at half of the fitted maximal effect; on the % scale 0 is the no-effect control and ±100 the full control effect; nearly all actives have a fitted effect of over 65% in size
HepG2 tox-2 = counter-screen for TGF-b inhibitors: cytotoxicity in HepG2 cells; shares compounds with TGFb SMAD3 inh; HepG2 CAGA-GFP viability, ATP luminescence, 18 h; cells stimulated with TGF-beta, 500 pg/mL; Potency, µM (highest dose often 46.1 µM), for inactives: at the top dose activity, negative = cytotoxicity, actives largely listed as inhibitors; hit rate 27% among 1,600; AID 720535; further: potency means the concentration at half of the fitted maximal effect; on the % scale 0 is the no-effect control and ±100 the full control effect; nearly all actives have a fitted effect of over 70% in size
TGFb CCL64 inh = TGF-b inhibition, CCL64 orthogonal assay. shares compounds with TGFb SMAD3 inh. hit rate 41% among 1,600. CCL64 CAGA-GFP reporter, TGF-b stimulated, GFP fluorescence, 18 h. Potency, µM (doses to about 46.1 µM), inactives show top-dose activity, negative = inhibition, most hits filed as inhibitors; further: potency means the concentration at half of the fitted maximal effect; nearly all actives have a fitted effect of over 65% in size
TGFb COP inh = TGF-b inhibition validated with COP promoter. shares compounds with TGFb SMAD3 inh. HepG2 COP-GFP TGF-b reporter, GFP fluorescence, 18 h; cells stimulated by added recombinant TGF-beta. Potency, µM (titrated, usually from 46.1 µM), for the others: top-dose activity, negative = inhibition, usual class: inhibitors. hit rate 3% among 1,600; further: potency means the concentration at half of the fitted maximal effect; nearly all actives have a fitted effect of over 70% in size
The depositor's hits bear a star; i = inactive; ? = inconclusive; . = no result shown. Sampled rows, rich in hits. Any-hit rate of the full collection: about 4.8%. Unless noted, the call rests on the fitted dose curve; in most records, active means well fitted curve in the direction sought with a large enough effect; inconclusive means small, poorly fitted or top-dose-only effect, or another doubt; inactive means no such curve, though single readings can be large; an effect the other way counts as inactive or inconclusive.

SMILES | ATXN2 expr inh | ATXN viability | TGFb SMAD3 inh | HepG2 tox-1 | D3 ag | D3 antag | TGFb confirm | HepG2 tox-2 | TGFb CCL64 inh | TGFb COP inh
COc1cc(C(=O)NCC(c2ccc(F)cc2)N2CCOCC2)ccc1OCc1ccccc1Cl (configuration not stated) | -9% | i | 20µM* | -16% | -6 | 14 | ? | ? | ? | 68%
COc1ccc(C(=O)NN=C2CCCC2)cc1OC | 17% | i | 1% | 1% | -19 | 11 | . | . | . | .
CC(=Nc1ccccc1)C1=C(O)C(Cc2ccccc2)NC1=O (configuration not stated) | 21% | ? | ? | 1% | -13 | 0 | ? | -7% | 3.3µM* | -17%
CCn1c(=O)c(C(=O)Nc2nc3ccccc3[nH]2)c(O)c2ccccc21 | -26% | i | 2µM* | -60% | 4 | -62* | -25% | ? | ? | 34%
O=C1Nc2cc(C(=O)NCCCN3CCOCC3)ccc2S/C1=C/c1cccc(Cl)c1 | . | i | -4% | -38% | -16 | -23 | . | . | . | .
O=C(O)c1ccc(NC2=C/C(=N/S(=O)(=O)c3ccccc3)c3ccccc3C2=O)cc1 | 35µM* | . | 5.6µM* | 4µM* | -20 | -92* | 6.5µM* | 18µM* | 12µM* | ?
CCN(C(=O)c1ccc2c(c1)N(Cc1cccc(Cl)c1)C(=O)c1ccccc1S2=O)c1ccccc1 (configuration not stated) | 0% | ? | ? | -13% | -20 | . | . | . | . | .
Cn1cnc([N+](=O)[O-])c1Sc1nc(N)nc2c1ncn2C1CC(O)C(CO)O1 (configuration not stated) | -35% | ? | 4µM* | -39% | 4 | -12 | 4.1µM* | ? | 19% | 82%
Cc1nc(N2CCN(C(=O)c3ccco3)CC2)nc2c1C(=O)CC(C)C2 (configuration not stated) | 6% | i | -1% | -1% | 10 | 18 | . | . | . | .
CC(C)(C)c1ccc(C(=O)CC(=O)c2cc(Cl)ccc2O)cc1 | -38% | i | 5.6µM* | -16% | -5 | -57* | ? | ? | 9.2µM* | 59%
CCc1nc2ccc(C(=O)N3CCN(c4cccc(C(F)(F)F)c4)CC3)cc2nc1CC | -19% | i | 20µM* | -12% | -1 | 9 | ? | -24% | ? | 16%
CC(=O)Oc1ccccc1C(=O)C=Cc1cccc([N+](=O)[O-])c1 | ? | . | 7.1µM* | -31% | -20 | -56* | 10µM* | ? | 5.8µM* | ?
COc1ccc(C2C(C#N)=C(N)N(Nc3ccccc3)C3=C2C(=O)CC(C)(C)C3)cc1C (configuration not stated) | -23% | i | 11µM* | -1% | -1 | ? | 21µM* | -25% | ? | 21%
CN(C)c1ccc(/C=C/c2ccnc3ccc(F)cc23)cc1 | . | . | -3% | -31% | . | . | . | . | . | .
Cc1cc(C(=O)NCC2CCC3(CCN(Cc4cccc(F)c4F)CC3)O2)n(C)n1 (configuration not stated) | . | i | . | . | . | . | . | . | . | .
COc1ccc(C(=O)NC2CC3CCCC(C2)N3CC(C)C)cc1 (configuration not stated) | -9% | i | -14% | -1% | -6 | 2 | . | . | . | .
O=C(CN1C(=O)C2CCCCN2c2ccc(C(=O)N3CCCC3)cc21)NCc1cccc(Cl)c1 (configuration not stated) | 1% | i | -26% | 0% | 6 | . | . | . | . | .
O=C(Nc1nc(-c2ccccn2)cs1)c1ccc([N+](=O)[O-])o1 | ? | ? | 8.9µM* | -58% | -19 | -21 | 15µM* | 16µM* | ? | 17%
Cc1ccc(C)c(CSc2nnc3[nH]c(=O)cc(C)n23)c1 | . | . | 2% | 4% | -5 | . | . | . | . | .
O=C(/C=C/c1cccs1)NCc1cccs1 | . | i | 7% | -1% | -2 | -8 | . | . | . | .
CCCc1cc(=O)[nH]c(Nc2ccc(C)c(O)c2)n1 | 5% | i | 3% | -10% | 9 | . | . | . | . | .
Fc1ccccc1COc1ccc(Br)cc1CNCc1cccnc1 | ? | i | ? | -9% | -10 | ? | . | . | . | .
Cc1ccc(Cl)cc1N1CCN(C(=O)CCS(=O)(=O)c2ccc3c(c2)oc(=O)n3C)CC1 | -2% | i | -21% | -4% | 2 | . | . | . | . | .
C=C(C)c1cccc(C(C)(C)NC(=O)Nc2nnc(C(C)C)s2)c1 | . | ? | 8.9µM* | 8% | 0 | 2 | ? | 0% | -6% | -1%
Cc1ccccc1-c1nc(CN2CCC(C(=O)NCCCN3CCOCC3)CC2)c(C)o1 | -10% | i | 10% | -3% | -22 | -9 | . | . | . | .
O=C(/C=C/c1cccc([N+](=O)[O-])c1)c1cccs1 | ? | ? | 8.9µM* | -37% | -14 | -58* | 12µM* | 18µM* | 5.8µM* | 23%
CCCN1CCC(=O)N(C(CSc2ccc(Br)cc2)CC(C)C)CC1 (configuration not stated) | . | . | -2% | -18% | . | . | . | . | . | .

Screening results: PubChem BioAssay, National Center for Advancing Translational Sciences (NCATS)
